The text below walks through data of PubChem BioAssay (EPA / NIEHS).

Active and inactive are the calls of the source. How the source made its calls: active means hit-call score of the fitted dose curve at least 0.9, where 1 is the maximum; inactive means score below 0.9.

Read-out in test [1]: Plasminogen activator inhibitor-1 (PAI1), SERPINE1 (gene 5054)
Kind of test: BSK_MyoF_PAI1: BioMAP Diversity Plus: MyoF Assay for Plasminogen activator inhibitor-1 (PAI1) Biomarker Activity (AID 2284256). As to conditions: primary human lung fibroblasts. In outline: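 Primary human lung fibroblasts treated with chemical for 24 h; PAI-1 levels quantified by ELISA relative to DMSO. Cytotoxicity was assessed in parallel cultures by SRB total-protein staining (0.1% SRB after 10% TCA fixation, 560 nm).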

Read-out in test [2]: Interleukin-8 (IL8), CXCL8 (gene 3576)
Put plainly: BSK_MyoF_IL8: BioMAP Diversity Plus: MyoF Assay for Interleukin-8 (IL8) Biomarker Activity (AID 2284261). As to conditions: primary human lung fibroblasts. The method, boiled down: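 Human lung fibroblast (MyoF system) cultures dosed for 24 h, then IL-8 measured by ELISA. Response taken relative to DMSO; parallel SRB total-protein staining for cytotoxicity.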

Read-out in a further test: Decorin, DCN (gene 1634)
Kind of test: BSK_MyoF_Decorin: BioMAP Diversity Plus: MyoF Assay for Decorin Biomarker Activity (AID 2284265). As to conditions: primary human lung fibroblasts. In outline:
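Human lung fibroblast cultures were dosed for 24 h, and decorin was then measured by ELISA. Parallel cultures were stained with sulforhodamine B for total protein as a cytotoxicity check. Gain of signal was fitted relative to DMSO.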

Test [3] in a line: BSK_MyoF_SRB: Viability Assessment in the BioMAP Diversity Plus: MyoF Assay (AID 2284267).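 Further: total protein by SRB absorbance in parallel cultures as cytotoxicity measure.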 As to conditions: primary human lung fibroblasts. The method, boiled down:
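Lung fibroblast cultures, 24 h post-dose; fix 10% TCA, stain 0.1% SRB, read 560 nm. Signal = total protein as cytotoxicity measure; fitted relative to DMSO negative control.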

Read-out in test [4]: Matrix Metallopeptidase 1 (MMP1), MMP1 (gene 4312)
Put plainly: BSK_MyoF_MMP1: BioMAP Diversity Plus: MyoF Assay for Matrix Metallopeptidase 1 (MMP1) Biomarker Activity (AID 2284268). As to conditions: primary human lung fibroblasts. In outline:
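Human lung fibroblast primary cells; MMP1 measured by ELISA 24 h after dosing, fitted in the positive direction relative to DMSO. Parallel SRB staining (0.1%, after 10% TCA fixation, 560 nm) assesses overt cytotoxicity.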

Read-out in test [5]: TIMP metallopeptidase inhibitor 1 (TIMP1), TIMP1 (gene 7076)
Kind of test: BSK_MyoF_TIMP1: BioMAP Diversity Plus: MyoF Assay for TIMP metallopeptidase inhibitor 1 (TIMP1) Biomarker Activity (AID 2284269). As to conditions: primary human lung fibroblasts. The method, boiled down: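 TIMP-1 levels were determined by ELISA in human lung fibroblasts treated for 24 h. DMSO served as negative control and baseline for upward curve fitting.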

Read-out in a further test: CD69, CD69 (gene 969)
Put plainly: BSK_IMphg_CD69: BioMAP Diversity Plus: IMphg Assay for CD69 Biomarker Activity (AID 2284257). As to conditions: primary human endothelial cells with macrophages. The method, boiled down: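 Readout is ELISA for CD69 in primary human venular endothelial cell/macrophage co-culture, taken at 24 h post-dosing. SRB staining of parallel cultures gauged overt cytotoxicity; signal increase versus DMSO defined activity.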

Read-out in test [6]: Eotaxin 3, CCL26 (gene 10344)
Kind of test: BSK_BF4T_Eotaxin3: BioMAP Diversity Plus: BF4T Assay for Eotaxin 3 Biomarker Activity (AID 2284258). As to conditions: primary human bronchial epithelial cells with fibroblasts. In outline:
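ELISA measurement of Eotaxin-3 after 24 h chemical exposure in a bronchial epithelial/dermal fibroblast co-culture, with DMSO as baseline. Parallel SRB staining (0.1% SRB after 10% TCA fixation, 560 nm) flagged overt cytotoxicity.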

Read-out in test [7]: Monocyte Chemoattractant Protein-1 (MCP1), CCL2 (gene 6347)
Kind of test: BSK_BF4T_MCP1: BioMAP Diversity Plus: BF4T Assay for Monocyte Chemoattractant Protein-1 (MCP1) Biomarker Activity (AID 2284259). As to conditions: primary human bronchial epithelial cells with fibroblasts. In outline:
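MCP-1 ELISA readout taken 24 h after dosing in the BF4T system (bronchial epithelial cells plus dermal fibroblasts). Parallel SRB total-protein staining flagged cytotoxicity; DMSO served as baseline, positive fitting direction.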

Read-out in test [8]: Intercellular Adhesion Molecule 1 (ICAM1), ICAM1 (gene 3383)
Kind of test: BSK_BF4T_ICAM1: BioMAP Diversity Plus: BF4T Assay for Intercellular Adhesion Molecule 1 (ICAM1) Biomarker Activity (AID 2284260). As to conditions: primary human bronchial epithelial cells with fibroblasts. In outline:
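ICAM-1 levels measured by ELISA after 24 h chemical treatment of bronchial epithelial cell/dermal fibroblast co-cultures, read against DMSO baseline. Overt cytotoxicity checked in parallel cultures by sulforhodamine B staining.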

Read-out in a further test: CD90, THY1 (gene 7070)
Kind of test: BSK_BF4T_CD90: BioMAP Diversity Plus: BF4T Assay for CD90 Biomarker Activity (AID 2284262). As to conditions: primary human bronchial epithelial cells with fibroblasts. The method, boiled down:
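CD90 levels by ELISA after 24 h treatment of human bronchial epithelial cell/dermal fibroblast cultures, analysed versus DMSO. Overt cytotoxicity checked in parallel cultures by sulforhodamine B staining.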

Read-out in test [9]: Interleukin-8 (IL8), CXCL8 (gene 3576)
Kind of test: BSK_BF4T_IL8: BioMAP Diversity Plus: BF4T Assay for Interleukin-8 (IL8) Biomarker Activity (AID 2284263). As to conditions: primary human bronchial epithelial cells with fibroblasts. The method, boiled down: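 Human bronchial epithelial cells with dermal fibroblasts co-culture; IL-8 measured by ELISA 24 hours after dosing, fitted vs DMSO. Cytotoxicity tracked in parallel cultures by SRB total-protein staining.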

Read-out in test [10]: Interleukin-1 alpha (IL1a), IL1A (gene 3552)
Kind of test: BSK_BF4T_IL1a: BioMAP Diversity Plus: BF4T Assay for Interleukin-1 alpha (IL1a) Biomarker Activity (AID 2284264). As to conditions: primary human bronchial epithelial cells with fibroblasts. The method, boiled down: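 ELISA read-out of IL-1α from bronchial epithelial cell/dermal fibroblast co-cultures 24 h after compound addition. Increases scored against DMSO negative control. Cytotoxicity monitored by sulforhodamine B staining of parallel cultures.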

Read-out in another test: KRT18 (gene 3875)
Kind of test: BSK_BF4T_Keratin818: BioMAP Diversity Plus: BF4T Assay for Keratin 818 Biomarker Activity (AID 2284266). As to conditions: primary human bronchial epithelial cells with fibroblasts. The method, boiled down:
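Keratin 8/18 levels quantified by ELISA after 24 h chemical treatment of bronchial epithelial cell/dermal fibroblast co-cultures, fitted in positive direction relative to DMSO. Parallel SRB staining tracks overt cytotoxicity.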

Read-out in test [11]: Matrix Metallopeptidase 1 (MMP1), MMP1 (gene 4312)
Kind of test: BSK_BF4T_MMP1: BioMAP Diversity Plus: BF4T Assay for Matrix Metallopeptidase 1 (MMP1) Biomarker Activity (AID 2284270). As to conditions: primary human bronchial epithelial cells with fibroblasts. The method, boiled down:
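MMP-1 quantified by ELISA in primary human bronchial epithelial/dermal fibroblast co-cultures, 24 hours post-dosing, with DMSO as baseline; parallel sulforhodamine B staining (560 nm) tracks overt cytotoxicity.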

Read-out in test [12]: Matrix Metallopeptidase 3 (MMP3), MMP3 (gene 4314)
Put plainly: BSK_BF4T_MMP3: BioMAP Diversity Plus: BF4T Assay for Matrix Metallopeptidase 3 (MMP3) Biomarker Activity (AID 2284271). As to conditions: primary human bronchial epithelial cells with fibroblasts. The method, boiled down: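 MMP-3 level read by ELISA after 24 h chemical exposure of bronchial epithelial cell/dermal fibroblast co-cultures, fitted upward relative to DMSO. Parallel cultures stained with 0.1% SRB after TCA fixation gauge overt cytotoxicity.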

Read-out in test [13]: Tissue plasminogen activator (tPA), PLAT (gene 5327)
Kind of test: BSK_BF4T_tPA: BioMAP Diversity Plus: BF4T Assay for Tissue plasminogen activator (tPA) Biomarker Activity (AID 2284272). As to conditions: primary human bronchial epithelial cells with fibroblasts. In outline: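 tPA level quantified by ELISA at 24 h post-treatment in bronchial epithelial/dermal fibroblast co-cultures, gain of signal scored against DMSO baseline. Parallel cultures stained with 0.1% SRB (560 nm) to flag overt cytotoxicity.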

Read-out in test [14]: Plasminogen Activator Inhibitor-1 (PAI1), SERPINE1 (gene 5054)
Put plainly: BSK_BF4T_PAI1: BioMAP Diversity Plus: BF4T Assay for Plasminogen Activator Inhibitor-1 (PAI1) Biomarker Activity (AID 2284273). As to conditions: primary human bronchial epithelial cells with fibroblasts. The method, boiled down: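 PAI-1 levels quantified by ELISA 24 h post-dosing in bronchial epithelial cell plus dermal fibroblast cultures. Signal gain referenced to DMSO baseline. Sulforhodamine B total-protein staining of parallel wells checked cytotoxicity.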

Test [15] is described as follows: BSK_BF4T_SRB: Viability Assessment in the BioMAP Diversity Plus: BF4T Assay (AID 2284274). As to conditions: primary human bronchial epithelial cells with fibroblasts. In outline:
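Cytotoxicity measured as total protein: cells fixed with 10% TCA, stained with 0.1% SRB, read at 560 nm. Bronchial epithelial/dermal fibroblast co-culture, 24 h after dosing, with positive-direction fitting relative to DMSO.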

Read-out in test [16]: urokinase Plasminogen Activator (uPA), PLAU (gene 5328)
Put plainly: BSK_BF4T_uPA: BioMAP Diversity Plus: BF4T Assay for urokinase Plasminogen Activator (uPA) Biomarker Activity (AID 2284275). As to conditions: primary human bronchial epithelial cells with fibroblasts. In outline: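 uPA levels measured by ELISA at 24 hours in BF4T cultures (bronchial epithelial cells plus dermal fibroblasts) and compared with DMSO; cytotoxicity tracked in parallel cultures by sulforhodamine B staining.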

Take `CCOP(=S)(OCC)Oc1ccc(S(C)=O)cc1` (stereo not drawn): the outcome in [1] is “inactive”; in test [2] it was “inactive”; with Decorin, DCN (gene 1634), “inactive”; in [3] it was “inactive”; in test [4] it was “inactive”; in [5], “inactive”.
As to `CCOC(=O)/C=C(C)/C=C/C[C@@H](C)CCCC(C)C`, the AC50 (usually the concentration giving half of the maximal activity seen) in [1] is 32.3 µM (active); in the test with Decorin, DCN (gene 1634) it was 20 µM (active); in test [3], 30.1 µM (active); in [4], 20 µM (active); in [5] it was 29.8 µM (active). The outcome in test [2] was inactive.
For the compound `CCSC(C)CC1CC(=O)C(C(CC)=NOC/C=C/Cl)=C(O)C1` (stereo not drawn), the outcome in test [1] was “inactive”; in test [2] it was “inactive”; with Decorin, DCN (gene 1634), “inactive”; in test [3] it was “inactive”; in test [4], “inactive”; in test [5], “inactive”.
As to `NC(=S)Nc1ccccc1`, the outcome in [1] is “inactive”; in test [2] it was “inactive”; with Decorin, DCN (gene 1634) it was “inactive”; in test [3], “inactive”; in test [4], “inactive”; in [5], “inactive”.
With `O=C(O)CCC(F)(C(F)(F)F)C(F)(F)F`, the outcome is “inactive” in [1]; “inactive” with CD69, CD69 (gene 969); “inactive” in [6]; “inactive” in test [7]; “inactive” in [8]; “inactive” in test [2]. Besides, the outcome in the test with CD90, THY1 (gene 7070) was “inactive”; in test [9], “inactive”; in test [10] it was “inactive”; with Decorin, DCN (gene 1634), “inactive”; in the test with KRT18 (gene 3875), “inactive”; in test [3], “inactive”. Also, the result in test [4], in test [5], in test [11], in test [12], in [13] and in [14] was inactive. The outcome in [15] and in test [16] was inactive.
For the compound `COC(=O)c1sccc1S(=O)(=O)NC(=O)Nc1nc(C)nc(OC)n1`, the outcome is “inactive” in test [1]; “inactive” in test [2]; “inactive” in the test with Decorin, DCN (gene 1634); “inactive” in [3]; “inactive” in test [4]; “inactive” in test [5].
With `COc1cc(OC)nc(NC(=O)NS(=O)(=O)c2ncccc2C(=O)N(C)C)n1`, the outcome in test [1] was “inactive”; in test [2], “inactive”; in the test with Decorin, DCN (gene 1634) it was “inactive”; in test [3] it was “inactive”; in test [4] it was “inactive”; in test [5] it was “inactive”.
Turning to `Nc1cccc2ccccc12`, the outcome in [1] is “inactive”; with Decorin, DCN (gene 1634), “inactive”; in test [3], “inactive”; in [5] it was “inactive”. Moreover, the results for the concentration at half-maximal activity (AC50) in [2] and in test [4] were 11.4 µM (active) and 20 µM (active), respectively.
On to `CC(=O)C(Cl)C(=O)N(C)C` (stereo not drawn), for which the outcome in test [1] was “inactive”; in test [2], “inactive”; in the test with Decorin, DCN (gene 1634), “inactive”; in test [3], “inactive”; in test [4], “inactive”; in test [5] it was “inactive”.
